Inconclusive results are not listed. Calls of active or inactive are those of the source. Calls follow the shape of the dose curve; as a rule, active = well fitted inhibition curve with a large enough effect; inconclusive = small, poorly fitted or top-dose-only effect; inactive = flat fitted curve, though single readings scatter.
Potency is read from the fitted curve at half-maximal effect.

This test in a line: BET inhibitor-based combinations targeting novel dependencies in MECOM-rearranged (r) AML: AML-194 cell line (AID 2202237; also: nearly all actives have a fitted effect of over 40% in size;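 as to viability (% of control): plate controls were vehicle wells for no effect and wells without cells for full effect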). To be noted: AML-194 (MECOM-r AML) viability, CellTiter-Glo, 48 h; series mostly up to 46 µM; viability (% of control): at the top concentration. The method, boiled down:
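AML cell lines seeded at 500 cells/well, treated with 11-point dose curves for 48 h. Viability by CellTiter-Glo luminescence, normalised to DMSO and empty wells; activity expressed as AUC and per-cell-line Z-transformed AUC.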
(ATP-based viability assays read luminescence as a measure of living cells.)
In the case of `Nc1nc(F)nc2c1ncn2[C@@H]1O[C@H](COP(=O)(O)O)[C@@H](O)[C@@H]1O`, the Potency was 4170 nM (active).

As to `COc1cc2ncn(-c3cc(OCc4ccccc4C(F)(F)F)c(C(N)=O)s3)c2cc1OC`, the Potency was 1050 nM (active).

As for `COc1cc(-c2cn(C)c(=O)c3cnccc23)cc(OC)c1CN(C)C`, the “viability (% of control)” value was 110% (inactive).

As to `CC(C)C(=O)OCC(=O)[C@@]12O[C@H](C3CCCCC3)O[C@@H]1C[C@H]1[C@@H]3CCC4=CC(=O)C=C[C@]4(C)[C@H]3[C@@H](O)C[C@@]12C`, the Potency was 16600 nM (active).

As for `CC#CC(=O)N1CC[C@@H](n2c(=O)n(-c3ccc(Oc4ccccc4)cc3)c3c(N)ncnc32)C1`, the “viability (% of control)” value is 88.7% (inactive).

`O=C(O)CNC(=O)c1ncc(-c2cccc(Cl)c2)cc1O`: the “viability (% of control)” value was 97.3% (inactive).

Consider `C=C1C[C@@H]2CC[C@@]34C[C@H]5O[C@H]6[C@@H](O3)[C@H]3O[C@H](CC[C@@H]3O[C@H]6[C@H]5O4)CC(=O)C[C@@H]3[C@@H](OC)[C@@H](C[C@H](O)CN)O[C@H]3C[C@H]3O[C@@H](CC[C@@H]1O2)C[C@@H](C)C3=C`, for which the Potency was 1.9 nM (active).

In the case of `CCCC[C@@H](C=O)NC(=O)[C@H](CC(C)C)NC(=O)OCc1ccccc1`, the “viability (% of control)” value is 105% (inactive).

For `Cc1c(C(=O)Nc2ccc(Oc3ccnc4[nH]cc(-c5ccccc5)c34)c(F)c2)c(=O)n(-c2ccc(F)cc2)n1C`, the Potency is 1660 nM (active).

With `C[C@H](CCC(=O)O)[C@H]1CC[C@H]2[C@@H]3[C@@H](O)C[C@@H]4C[C@H](O)CC[C@]4(C)[C@H]3CC[C@]12C`, the “viability (% of control)” value was 104% (inactive).

Consider `COc1cc2c3c(n(CCCN4CCOCC4)c(=O)c2cc1OC)-c1cc2c(cc1C3=O)OCO2`, for which the Potency is 417 nM (active).

The values are drawn from PubChem BioAssay (NCATS).
